Drawing on PubChem BioAssay AID1259354 (Paczesny and Yang Labs, IUPUI and University of Michigan, 2018), this text covers inhibition for 69 compounds.

Where “and” joins values, the source holds several entries; their conditions need not be identical. Identical values can stand only once. Out of some 78,000 compounds screened, about 1,800 (2.3%) were called active. Roughly 27% stayed inconclusive and do not appear here. Rule as the data show it: active = inhibition above about 30%; inconclusive = mostly about 10% to 28%; inactive = weaker than that. What follows is part of a selection rich in actives, with near analogues and random picks from the rest.

The target of this experiment is Interleukin-1 receptor-like 1 (Homo sapiens) (UniProt Q01638). The experiment in a line: inhibitors of human ST2 (IL1RL1) binding to IL-33, primary screen, biochemical, AlphaLISA (AID 1259354). Conditions: AlphaLISA ST2-Fc/biotin-IL-33 interaction, 1 h; at 17 µM, stronger effect = higher value. On the technique in general: Bead proximity is the source of the signal in Alpha formats.
Interleukin-1 receptor-like 1 (Homo sapiens), sequence (Q01638 whole entry, looked up): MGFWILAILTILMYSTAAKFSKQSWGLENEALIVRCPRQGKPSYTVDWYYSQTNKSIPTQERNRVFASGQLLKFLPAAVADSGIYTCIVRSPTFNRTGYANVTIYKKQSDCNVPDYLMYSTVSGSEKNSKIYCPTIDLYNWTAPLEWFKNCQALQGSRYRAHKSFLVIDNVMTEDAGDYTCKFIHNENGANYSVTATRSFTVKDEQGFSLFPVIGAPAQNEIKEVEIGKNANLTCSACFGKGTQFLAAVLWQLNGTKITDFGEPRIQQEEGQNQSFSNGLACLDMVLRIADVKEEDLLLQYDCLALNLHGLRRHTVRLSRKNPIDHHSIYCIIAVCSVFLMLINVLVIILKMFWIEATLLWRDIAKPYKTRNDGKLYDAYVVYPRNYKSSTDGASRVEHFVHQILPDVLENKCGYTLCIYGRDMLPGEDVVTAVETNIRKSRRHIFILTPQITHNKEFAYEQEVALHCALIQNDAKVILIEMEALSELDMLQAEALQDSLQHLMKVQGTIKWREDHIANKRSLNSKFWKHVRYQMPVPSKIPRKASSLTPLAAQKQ
On to `CN(C)C(=O)c1ccc(S(=O)(=O)NC2CCCCCC2)s1`, for which the inhibition entry was “inactive”.

For the compound `CCOc1ccc(S(=O)(=O)Nc2ccccc2F)c2cccnc12`, the inhibition result is “inactive”.

Take `Cc1c(F)cccc1NC(=O)C(C)Oc1ccc(Cl)cc1Cl` (centres undefined): the inhibition entry is “inactive”.

Consider `Nc1ccc(Oc2ccc(Cl)cc2)cc1`, for which the inhibition is 37% (active).

Consider `CCOc1ccc(S(=O)(=O)N=C2C=C(Nc3ccc(C)cc3)C(=O)c3ccccc32)cc1`, for which the inhibition is 91% (active).

In the case of `CN(C)c1ccc(/C=C2\N=C(c3cccc(I)c3)OC2=O)cc1`, the inhibition entry is “inactive”.

With `O=S(=O)(Nc1ccccc1Br)c1ccccc1`, the inhibition entry was “inactive”.

As for `Cc1ccccc1-c1cc(O)c2c(c1)CN(C(=O)C1C=CCN1)CCO2` (centres undefined), the inhibition result is “inactive”.

As for `COc1cccc(C(=O)Nc2sc3c(c2C(N)=O)CCCCCC3)c1`, the inhibition entry is “inactive”.

Regarding `COc1ccc2nc(NC(=O)Cc3c(C(=O)O)n(C)c4ccccc34)sc2c1`, the inhibition result is “inactive”.

Turning to `CCSc1ncc(CN2CC[C@@H](N(C)CCc3ccccn3)[C@H](O)C2)cn1`, the inhibition result is “inactive”.

As for `Cc1cccc(NC(=O)CN2C(=O)CC(c3ccccc3)=Nc3ccccc32)c1`, the inhibition result was “inactive”.

In the case of `COc1ccc(Br)cc1C(=O)Nc1cccc(Cl)c1`, the inhibition entry was “inactive”.

As for `Cc1cccc(C(CC(=O)N2CCOCC2)c2ccccc2)c1O` (centres undefined), the inhibition result is “inactive”.

Take `COc1ccc([N+](=O)[O-])cc1NC(=O)c1ccc(-c2ccccc2)cc1`: the inhibition entry was “inactive”.

Take `N#Cc1c(NC(=O)CCCC(=O)O)sc2c1CCCC2`: the inhibition entry is “inactive”.

As for `O=C(CN1C(=O)/C(=C\c2ccc(C(F)(F)F)cc2)Sc2ccccc21)NCc1ccco1`, the inhibition is 32% (active).

As to `CC(C)NC(=O)c1cc2cc3ccc(Cl)cc3nc2o1`, the inhibition result was “inactive”.

As to `O=C1CCCc2oc3c(Cl)cc(NS(=O)(=O)c4cccc5ccccc45)cc3c21`, the inhibition result was “inactive”.

With `Cn1c(=O)c2c(nc(Cl)n2CC(=O)NC(C)(C)C)n(C)c1=O`, the inhibition entry was “inactive”.

Turning to `COc1ccc(NC(=O)Cn2cnc3scc(-c4ccccc4)c3c2=O)cc1Cl`, the inhibition result was “inactive”.

On to `C=CCn1c(-c2ccccc2)csc1=Nc1ccc(O)cc1`, for which the inhibition was 53% (active) and 41% (active).

As to `CCOc1ccc(NC(=O)C2CCN(S(=O)(=O)c3ccc(OC)c(OC)c3)CC2)cc1`, the inhibition entry was “inactive”.

For the compound `O=C(CN1C(=O)CC(c2ccccc2)Sc2ccccc21)NCc1ccco1` (centres undefined), the inhibition entry is “inactive”.

For `Brc1ccc(CSc2cccc3cccnc23)cc1`, the inhibition result is “inactive”.

With `COc1ccc(S(=O)(=O)Nc2ccc(Br)cc2)cc1`, the inhibition result was “inactive”.

`O=C1CCC(C(=O)N2CCN(Cc3cccnc3)CC2)CN1CC1CCCCC1` (centres undefined): the inhibition entry was “inactive”.

As to `CCOc1ccc(NS(=O)(=O)c2ccc(Cl)cc2)cc1`, the inhibition entry is “inactive”.

Consider `O=C(CCCn1cnnn1)N1CCOC(c2ccc(Cl)c(Cl)c2)C1` (centres undefined), for which the inhibition result was “inactive”.

In the case of `Cc1cccc(OCC(=O)Nc2ccc(-c3nc4ncccc4o3)cc2)c1`, the inhibition entry is “inactive”.

For `Cc1cc(NCCN2CCCCCC2)n2c(nc3ccccc32)c1C#N`, the inhibition is 45% (active).

Turning to `N#Cc1c(SCC(=O)Nc2ccccc2)ncc2cc3ccccc3nc12`, the inhibition is 32% (active).

For the compound `COc1ccccc1NC(NC(=O)c1cccc(Cl)c1)C(Cl)(Cl)Cl` (centres undefined), the inhibition entry is “inactive”.

For the compound `CC(CN1CCC(C(N)=O)CC1)c1ccccc1` (centres undefined), the inhibition result was “inactive”.

On to `O=[N+]([O-])c1ccc(O)c(C=Nc2ccc3oc(-c4ccccc4)nc3c2)c1`, for which the inhibition result was “inactive”.

On to `O=C(CN1C(=O)C2CCCCN2C(=O)c2ccccc21)NCC1CCCO1` (centres undefined), for which the inhibition entry was “inactive”.

For the compound `CC1=Nc2c(ccc3cccnc23)C1(C)C`, the inhibition is 36% (active).

As for `CCn1cc(S(=O)(=O)N2CCCC2c2ccccn2)c(C)n1` (centres undefined), the inhibition entry is “inactive”.

Turning to `COC(=O)CNS(=O)(=O)c1ccc(OC)cc1`, the inhibition entry is “inactive”.

In the case of `CC(C)c1ccc(-c2nc(N3CCCCC3)nc3n[nH]c(N)c23)cc1`, the inhibition result was “inactive”.

`OCc1ccc(CN2CCC(n3cc(C4CCCCC4)nn3)CC2)o1`: the inhibition entry was “inactive”.

With `O=C1N=C(N2CCOCC2)S/C1=C/c1ccc(F)cc1`, the inhibition entry is “inactive”.

Regarding `COc1ccc(CCNS(=O)(=O)c2cccc3cccnc23)cc1OC`, the inhibition result was “inactive”.

On to `CCN(CC)S(=O)(=O)c1ccc(C(=O)Nc2nnc(-c3cc(OC)cc(OC)c3)o2)cc1`, for which the inhibition result is “inactive”.

Take `CCc1nc(C)ccc1OCC(=O)N1CCC2(CN(C)C(=O)O2)C1` (centres undefined): the inhibition is 30% (active).

`CCOC(=O)c1sc2nc3n(c(=O)c2c1C)N=C(c1ccccc1)CS3`: the inhibition result is “inactive”.

As for `O=C(NC(Nc1cccc([N+](=O)[O-])c1)C(Cl)(Cl)Cl)c1ccc(Br)cc1` (centres undefined), the inhibition entry is “inactive”.

As for `CC(C)c1ccc(C(=O)NC2CC2)cc1`, the inhibition entry is “inactive”.

In the case of `N=C1S/C(=C\c2ccc(N3CCOCC3)cc2)C(=O)N1c1ccccc1Cl`, the inhibition was 31% (active).

With `CCOc1ccc(C(=O)NC2CC(=O)N(c3ccc(OCC)cc3)C2)cc1` (centres undefined), the inhibition result was “inactive”.

For the compound `O=C(CN1CCOC1=O)NCc1cnn2ccccc12`, the inhibition entry was “inactive”.

Consider `COCCO[C@H]1[C@H](NC(=O)C(C)C)c2ccccc2C12CCN(C(=O)c1cc(C(C)C)on1)CC2`, for which the inhibition entry is “inactive”.

For the compound `CCN1CC(NC2CCN(c3ccc(OC)cc3)CC2)CC1=O` (centres undefined), the inhibition result was “inactive”.

Consider `CC(=O)Nc1ccc(S(=O)(=O)NCCNc2ccc([N+](=O)[O-])cc2Cl)cc1`, for which the inhibition result is “inactive”.

As for `Cc1ccc(N2NC(=O)/C(=C/c3cccc([N+](=O)[O-])c3)C2=O)cc1Cl`, the inhibition entry was “inactive”.

In the case of `CC1=NN(Cc2ccccc2)C(=O)/C1=C/c1ccc(N(C)C)cc1`, the inhibition is 44% (active).

For `Cc1cccc(C)c1NC(=O)c1ccc(F)cc1`, the inhibition entry is “inactive”.

For `Cc1ccc(-c2noc(CCC(=O)N(C)c3cc(Cl)ccc3C)n2)cc1`, the inhibition entry was “inactive”.

As for `COc1cccc(-c2ncnn2-c2sc3c(c2C#N)CCCCC3)c1`, the inhibition was 65% (active).

For the compound `Cc1c(Cl)c([N+](=O)[O-])nn1CCCC(=O)Nc1cc(Cl)ccc1Cl`, the inhibition result was “inactive”.

For the compound `O=C1CCCN1C1CCN(Cc2nnc(C3CC3)o2)CC1`, the inhibition result was “inactive”.

Turning to `CC1CCCC(NC(=O)C2CCCN(S(=O)(=O)c3cnc[nH]3)C2)C1C` (centres undefined), the inhibition entry was “inactive”.

With `O=c1c2c(nc(SCc3ccccc3F)n1-c1ccccc1)CCS2`, the inhibition entry is “inactive”.

Turning to `CCCOc1ccc(CC(=O)O)cc1OC`, the inhibition entry was “inactive”.

On to `CN(Cc1ccccc1)C(=O)C1(S(=O)(=O)c2ccc(Cl)cc2)CC1`, for which the inhibition entry was “inactive”.

Take `COc1ccc(NS(=O)(=O)c2ccc(Cl)cc2)cc1`: the inhibition result was “inactive”.

As to `COc1ccc(-c2cccc(-n3cccn3)c2)cc1C(N)=O`, the inhibition result is “inactive”.

Consider `CCN(CC)C(=O)[C@@H]1C[C@H](n2cc(Cn3c(C)nc4ccccc43)nn2)CN1`, for which the inhibition entry is “inactive”.

`CC1CCc2nc(NC(=O)c3ccc(S(=O)(=O)N4CCc5ccccc54)cc3)sc2C1` (centres undefined): the inhibition is 30% (active).

One may read the inhibition as how much of the control response was suppressed.
